The list is not random: actives were taken first. Their share in the collection is about 5.5%.
uPA surface inh = cell surface uPA generation inhibition; actives 0.31% (n = 330,000); cell surface uPA generation assay, qHTS; AID 540303; Potency, µM (titrated, usually from 38.3 µM), without a hit: top-dose activity change, negative = inhibition, usual class: inhibitors; active = well fitted inhibition curve with a large enough effect; inconclusive = small, poorly fitted or top-dose-only effect; inactive = no such curve, though single readings can be large or run the other way; tested in mouse RAW 264.7 cells; note: % is set by controls: 0 for no effect and ±100 for the full control effect; nearly all actives have a fitted effect of over 55% in size
VP16 counter = inhibits Gal4-VP16 luciferase reporter, ROR gamma counter-screen | Drosophila S2 Gal4-VP16 UAS-luciferase, luminescence, 20 h | Potency, µM (series often up to 53.6 µM), inactives show top-dose activity, negative = inhibition, most hits filed as inhibitors | actives 3.5% (n = 310,000);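 note: Gal4-VP16 expression switched on by copper sulfate through the metallothionein promoter; % is set by controls: 0 for no effect and ±100 for the full control effect; nearly all actives have a fitted effect of over 50% in size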
RORg inh = inhibitors of mouse ROR gamma transcriptional activity; P51450; Drosophila S2 Gal4-RORgamma UAS-luciferase reporter, 20 h; Potency, µM (top dose mostly 53.6 µM), without a hit: top-dose activity change, negative = inhibition, usual class: inhibitors; actives 5.4% (n = 310,000); AID 2551; note: % is set by controls: 0 for no effect and ±100 for the full control effect; nearly all actives have a fitted effect of over 60% in size
Target sequence (P51450 whole entry, looked up, the tested form may be a part): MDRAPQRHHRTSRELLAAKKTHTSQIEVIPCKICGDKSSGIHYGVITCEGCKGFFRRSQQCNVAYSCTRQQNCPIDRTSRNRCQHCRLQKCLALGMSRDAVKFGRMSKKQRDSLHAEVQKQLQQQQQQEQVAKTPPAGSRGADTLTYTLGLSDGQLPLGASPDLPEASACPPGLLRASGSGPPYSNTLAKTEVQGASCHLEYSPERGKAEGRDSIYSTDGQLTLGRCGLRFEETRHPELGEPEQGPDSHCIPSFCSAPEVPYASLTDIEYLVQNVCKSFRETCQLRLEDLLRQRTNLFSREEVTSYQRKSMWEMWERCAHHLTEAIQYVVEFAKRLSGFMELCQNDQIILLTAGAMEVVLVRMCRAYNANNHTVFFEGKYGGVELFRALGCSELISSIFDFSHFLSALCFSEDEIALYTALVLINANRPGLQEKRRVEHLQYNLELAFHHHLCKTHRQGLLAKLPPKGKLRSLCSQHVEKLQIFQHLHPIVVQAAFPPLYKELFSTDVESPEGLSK
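Luciferase reporter read in Schneider cells carrying Gal4-RORγ (mouse) and UAS-Photinus luciferase; cells given compound 1 h before 700 uM copper sulfate induction, then incubated 20 h at ambient temperature.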
Chronic BCR inh = blocks chronic active B-cell receptor signaling | AID 493014 | actives 0.05% (n = 340,000) | Potency, µM (titrated, usually from 46.1 µM), without a hit: at the highest dose activity change, negative = inhibition, most hits filed as inhibitors | ABC-DLBCL IkBa-CBG/CBR reporter, luminescence ratio, 4 h; active = well fitted inhibition curve with a large enough effect in the signal ratio, with a control signal flat, not every such curve was filed as active; inconclusive = small, poorly fitted or top-dose-only effect, or effect the other way, or a change in a side signal; the % refers to the signal ratio;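 note: plate controls were basal doxycycline-induced cells for no effect and cells given 10 µM MG132 for full effect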
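Concentration-response series (up to 46 uM) were applied to TMD8 dual-reporter cells for 4 h at 37C with doxycycline. Green/red ratio, after filter-overlap correction, defined %Activity; red signal alone was normalised to basal cells and zero luminescence.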
Integrin act MD = activates integrin-mediated alleviation for muscular dystrophy; alpha7betagal myoblasts, beta-gal FDG fluorescence, 48 h; Potency, µM (top dose mostly 38.3 µM), for inactives: top-dose activation, actives largely listed as activators; actives 0.064% (n = 350,000);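 note: 100% = response of the positive control SU9516; nearly all actives have a fitted effect of over 60% in size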
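alpha7betagal+/- myoblasts (passage 13, 250/well) treated 48 h at 37C with compounds at 1:260 dilution of DMSO stock. Lysed, then beta-galactosidase activity read as FDG fluorescence (ex 480/em 540) after 30 min, with pre-read for autofluorescence.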
Mito fusion yeast = blocks mitochondrial division or promotes mitochondrial fusion. S. cerevisiae fusion-defective mutant growth rescue, CellTiterGlo 48 h. Potency, µM (highest dose often 46.1 µM), without a hit: top-dose growth rescue (activation), most hits filed as activators. actives 0.23% (n = 320,000); note: % of control where 0% means no effect; nearly all actives have a fitted effect of over 45% in size
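Compounds are tested for their ability to restore growth of mitochondrial fusion-defective yeast strains at non-permissive 37C in YPEG medium over 48 hours. Viability is quantified by luciferase luminescence.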
Active calls of the source: *; ? = inconclusive; . = no result shown; ! = a repeat was not active; [ ] = remark or other dose. Unless noted, calls come from the whole dose curve; as a rule, active = well fitted curve in the direction sought with a large enough effect; inconclusive = small, poorly fitted or top-dose-only effect, or another doubt; inactive = no such curve, though single readings can be large; an effect the other way counts as inactive or inconclusive. Potency is the fitted concentration of half-maximal effect.

SMILES	uPA surface inh	VP16 counter	RORg inh	Chronic BCR inh	Integrin act MD	Mito fusion yeast
CC1Cc2ccccc2N1C(=S)Nc1ccc(S(N)(=O)=O)cc1 (centres undefined)	1%	10%	28%	2%	28%	-6%
COc1cccc(/C=C/c2ccc3cccc(O)c3n2)c1	-15%	11µM*	3.5µM*	?	-30%	4%
COc1cccc(-c2nn(-c3ccccc3)cc2CN(C)Cc2c(C)nc3ccccn23)c1	-15%	?	7.1µM*	?	20%	-1%
CCOC(=O)c1ccc(CN(Cc2ccc(C)cc2)S(=O)(=O)c2ccc(F)c(C(=O)Nc3ccc(C)c(F)c3)c2)cc1	.	.	.	3%	.	.
Cc1ccc(S(=O)(=O)N2[C@@H](c3ccccc3F)C(C(=O)O)=CC[C@H]2c2ccc(Cl)c(Cl)c2)cc1	12%	.	.	-7%	-5%	16%
CC=C(Cl)Cl	.	9%	20%	.	.	.
S=C(Nc1ccccc1)Nc1nc2ccccc2n1CCOc1ccc(Cl)cc1	-11%	1.8µM*	2.2µM*	?	-14%	-7%
CCCCCC1OC1C/C=C\C/C=C\C/C=C\CCCC(=O)O (centres undefined)	.	-3%	-14%	.	.	.
O=C1c2cccc3cccc(c23)C(=O)N1Cc1cccnc1	-4%	12%	2%	-13%	5%	1%
CCn1c(-c2cc(-c3cccc(OC)c3)nc3ccccc23)n[nH]c1=S	.	?	5µM*	?	-13%	10%
Cc1cc(/C=N/NC(N)=S)c(O)c(/C=N/NC(N)=S)c1	-1%	0.45µM*	0.2µM*	?	-21%	0%
Cc1ccc(-n2ncc3c(NCCCN4CCOCC4)ncnc32)cc1C	.	.	.	14%	.	.
CSC(=S)N/N=C/c1ccccc1	-2%	3.2µM*	1.4µM*	6%	11%	5%
COc1ccc2c(c1)C(=O)[C@H](OC(=O)Nc1cc(OC)c(OC)c(OC)c1)[C@@H](c1ccc(OC)c(Br)c1)O2	.	-1%	-9%	.	.	.
C[C@@H](C(=O)Nc1ccc2ccccc2c1)[C@H]1C[C@]1(C)[C@H](N)c1ccccc1	.	19%	2%	.	.	.
Cc1cc(C(=O)N/N=C/c2ccc[nH]2)no1	-3%	11µM*	10µM*	?	-17%	-1%
COC(=O)[C@@H]1CCCN1C(=O)[C@@H](C)CO	.	-10%[10 µM]	0%[10 µM]	.	.	.
Cc1ccc(NC2=C/C(=N\S(=O)(=O)c3cccs3)c3ccccc3C2=O)c(C)c1	-13%	?	?	?	-55%	-17%
COc1ccc(-c2c(C)nc3c(-c4ccccn4)cnn3c2N)cc1	-14%	10µM*	5µM*	?	8%	-115%
O=C(CCC(=O)Nc1ccc(Cl)cc1)N/N=C/c1ccc2c(c1)OCO2	4%	14µM*	-14%	?	7%	20%
Cc1cc(NCCOCCO)n2ncc(-c3ccc(Cl)cc3)c2n1	-7%	-7%	-4%	4%	-10%	14%
CCC(=O)Oc1ccc(NC(=O)CSCc2ccccc2)cc1	10µM*	?	-14%	-3%	?	0%
O=C(NC1CC(=O)N(c2cccc(F)c2)C1)c1ccc(S(=O)(=O)N2CCCC2)cc1 (centres undefined)	.	.	.	7%	.	.
Cc1ccc(S(=O)(=O)N2CCOCC2)cc1NC(=O)COC(=O)c1ccc(Cl)nc1	1%	.	.	0%	-7%	.
Cc1ccc(NC(=O)NCCCl)cc1S(=O)(=O)N1CCOCC1	6%	-8%	5%	-5%	0%	-2%
SMILES	uPA surface inh	VP16 counter	RORg inh	Chronic BCR inh	Integrin act MD	Mito fusion yeast
COc1cc([N+](=O)[O-])cc(/C=N/NC(=O)c2cc(-c3ccccc3)nc3ccccc23)c1O	?	4.5µM*	2µM*	?	-45%	7%
CCCC[C@@H]1CNC(=S)N1CC1CCCCC1	2%	6.3µM*	1.4µM*	-1%	-21%	-16%
Fc1ccc(NC(=S)N2CCOCC2)c(F)c1	-5%	-6%	0%	?	-6%	2%
O=S1(=O)NCC23CCC(CC21)O3 (centres undefined)	.	18%	-3%	.	.	.
COc1cccc2nc(-c3cccs3)nc(NN3C(=O)C=C(C)C3=O)c12	.	5µM*	6.3µM*	.	.	.
Cc1ccc2c(Br)cc(Br)c(O)c2n1	.	0.71µM*	0.25µM*	.	.	.
O=C(CC(Nc1ccc(Cl)cc1Cl)C(=O)O)c1ccccc1 (centres undefined)	?	?	13µM*	11%	-19%	-5%
O=C(Nc1cc([N+](=O)[O-])ccc1C(=O)NCCN1CCOCC1)c1ccccc1	21%	-1%	-12%	6%	0%	-2%
Cc1c(Cl)cccc1NC(=S)NC1CC1	-2%	?	10µM*	-2%	-12%	-4%
S=c1[nH]nc2sc3ccccc3n12	-4%	.	.	.	-9%	.
Cc1ccc(C)c(NC(=S)N2CCN(c3ccccn3)CC2)c1	-10%	?	13µM*	2%	11%	-14%
C/C(=N/Nc1ccc([N+](=O)[O-])cc1)c1c[nH]c2ccccc12	?	?	?	4%	-39%	-5%
Cc1ccc(C(NC(=O)N2CCOCC2)=C(Cl)Cl)cc1F	?	2.2µM*	22µM*	15%	-32%	-1%
CCn1c(SCC(=O)NCc2ccco2)nnc1-c1cccs1	.	?	11µM*	?	-5%[7.66 µM]	4%
Oc1ccc2ccccc2c1N=Nc1ccccn1	-11%	?	0.28µM*	?	-51%	-7%
COc1cccc(NC(=S)NN=C2CCCCCC2)c1	6%	?	13µM*	?	-18%	-1%
O=c1c2cc(Cl)ccc2[nH]c(=S)n1Cc1ccccn1	-9%	3.2µM*	2.2µM*	?	-15%	0%
N#C/C(=N/Nc1ccc(OC(F)(F)F)cc1)C(N)=S	7.9µM*	4.5µM*	4.5µM*	?	-65%	-3%
COc1ccc(-c2c(C)nc3c(-c4ccsc4)cnn3c2N)cc1	-15%	?	-34%	-2%	-1%	2%
COc1ccc2[nH]c(C(=O)N/N=C/c3ccccc3OC)cc2c1	?	-14%	-5%	?	52%	-6%

Compound activity from PubChem.
